This is a sample that favours compounds with a hit; in the whole collection about 4.4% have one here.
tim10-1 inh = growth inhibitors of tim10-1 mutant yeast | inhibition, % at 20 µM | AID 463190 | 330,000 compounds, 2.2% hits | S. cerevisiae tim10-1 ts strain growth, BacTiter-Glo, 24 h;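 active means inhibition of at least 40%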;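 further: mutant grown at 25 °C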
tim23-1 inh = inhibits growth of tim23-1 mutant yeast; S. cerevisiae tim23-1 growth, BacTiter-Glo luminescence, 24 h; inhibition, % at 20 µM; 330,000 compounds, 1.3% hits;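 active means growth inhibition of the mutant yeast at or above 50%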;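 further: temperature-sensitive mutant grown at 25 °C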
PfHsp90 set2 = inhibits growth of yeast expressing Plasmodium falciparum Hsp90 | inhibition, % at 9.4 µM | S. cerevisiae expressing PfHsp90, BacTiter-Glo ATP, 48 h; yeast lacking PDR1 and PDR3 efflux regulators | AID 504621 | 310,000 compounds, 0.32% hits;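 active means every replicate shows inhibition above about 80%, whatever the replicate mean, limit read from the data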
Mot1-301 SUMO = inhibitors of SUMOylation pathway: yeast Mot1-301 growth rescue | S. cerevisiae Mot1-301 growth rescue, ATP luminescence, 38.5C; percent above DMSO median, 100 means doubled | 320,000 compounds, 1% hits | AID 2716 | growth rescue, % at 18.8 µM;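 active means every valid replicate shows activation above 250% relative to neutral control wells; inactive means the rest, any valid replicate at or below 250%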
TIM10 inh = inhibits growth of TIM10 yeast strain; inhibition, % at 10 µM; S. cerevisiae TIM10 strain growth, BacTiter-Glo luminescence, 24 h; 330,000 compounds, 1.4% hits;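 active means inhibition of 40% or more at the single tested concentration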;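 further: wild-type TIM10 isogenic control strain grown at permissive 25 °C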
Yeast Mot1 SUMO = yeast SUMO pathway inhibition in dose response. shares compounds with Mot1-301 SUMO. S. cerevisiae Mot1-301 galactose growth, ATP luminescence, 24 h; -100 = growth of slx-deleted rescue strain. growth activity, percent, % at 42 µM. 2,300 tested, under 10 active. AID 493004;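 active means Signal drops as the depositor expects, and the fitted half-maximal dose is no more than ten times the top valid tested dose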;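 further: more negative values mean stronger growth rescue toward the control strain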
Of the large screens only hits and unclear results are named; the others gave an inactive call (follow-up assays come after a bar, where shown); ! = not active in a repeat.

C[C@@H](CC#N)CN1CC[C@H](C(C)(C)C)CCC1=O	none
NC(=O)c1ccccc1NC(=O)c1ccc2c(c1)OCO2	Mot1-301 SUMO 700 | Yeast Mot1 SUMO inactive
COc1ccc(/C=C2/SC(=O)N(NS(=O)(=O)c3ccccc3)C2=S)cc1OC	Mot1-301 SUMO 375 | Yeast Mot1 SUMO inactive
CCc1cc(C(=O)c2ccccc2)c(N)s1	none
CCN1CCN(C(=O)c2ccc(-c3nc4ccccc4s3)s2)CC1	none
Cc1nn(-c2ccccc2)c(N)c1N=Nc1cccc(S(=O)(=O)N2CCOCC2)c1	Mot1-301 SUMO 387 | Yeast Mot1 SUMO inactive
Cc1ccc(Nc2cc(-c3ccccc3)nc3ncnn23)cc1	none
CC(=O)Oc1ccc(C)cc1-n1nc2ccccc2n1	none (no result: PfHsp90 set2)
c1ccc2c(c1)NCC1CCCN21 (centres undefined)	none
O=S(=O)(Cc1ccccc1)NCc1ccccn1	Mot1-301 SUMO 611 | Yeast Mot1 SUMO inactive
O=C(O)CCC(=O)N1N=C(c2c(-c3ccccc3)c3cc(Cl)ccc3[nH]c2=O)CC1c1ccco1 (centres undefined)	Mot1-301 SUMO 377 | Yeast Mot1 SUMO inactive
CCOc1ccc(C(C)=O)cc1CN1C(=O)c2ccccc2S1(=O)=O	none
COCCn1c(SCc2ccc(Cl)cc2)nc2c1c(=O)[nH]c(=O)n2C	Mot1-301 SUMO active | Yeast Mot1 SUMO inactive
COc1ccc(N2CCN(C(=O)CN3C(=O)NC4(CCCCC4C)C3=O)CC2)cc1 (centres undefined)	none
COc1cc(SC)ccc1C(=O)Nc1c(C)cccc1C	none (no result: PfHsp90 set2)
CC(=O)Nc1ccc(S(=O)(=O)Nc2ccc(S(=O)(=O)Nc3ncccn3)cc2)cc1	Mot1-301 SUMO active | Yeast Mot1 SUMO inactive
Cc1ccccc1-n1ncc2c1CC(C)(C)CC2NC(=O)C1=CC(=O)CC(C)(C)O1 (centres undefined)	none
Cc1nn2c(NCCCn3ccnc3)cc(C(C)C)nc2c1-c1ccccc1	none
COc1ccccc1C(=O)NCCC(=O)Nc1nc2ccccc2[nH]1	none
CC(=N\Nc1ccc(Cl)cc1)/C(=N/O)C(=O)Nc1ccccc1	Mot1-301 SUMO 256
O=C(CCNS(=O)(=O)c1ccccc1C(F)(F)F)NCCCc1ccccc1	none (no result: Mot1-301 SUMO)
CC(=O)N1c2ccc([N+](=O)[O-])cc2NC(=O)CC1C (centres undefined)	Mot1-301 SUMO 600 | Yeast Mot1 SUMO inactive
O=C1CCN(Cc2ccccc2)CCN1CCOc1ccccc1	Mot1-301 SUMO 858 | Yeast Mot1 SUMO inactive
CCn1c(=O)n(CC)c2cc(NC(=O)c3ccccc3Cl)ccc21	Mot1-301 SUMO 406 | Yeast Mot1 SUMO inactive
Cc1onc(-c2c(F)cccc2Cl)c1C(=O)N(Cc1ccccc1)C(C)C	none
S=C(NCCc1c[nH]c2ccccc12)NC1CC1	Mot1-301 SUMO 401 | Yeast Mot1 SUMO inactive
CCCCn1c(/N=C/c2ccc3c(c2)OCO3)nc2ccccc21	Mot1-301 SUMO 577 | Yeast Mot1 SUMO inactive
N#Cc1ccc(S(=O)(=O)NC2CCCCNC2=O)cc1 (centres undefined)	none
CCCCN1C2=NC(c3ccccc3)CN2c2ccccc21 (centres undefined)	none
O=C(O)CNS(=O)(=O)Cc1ccccc1	Mot1-301 SUMO 918 | Yeast Mot1 SUMO inactive
CC(=O)Nc1cccc(NC(=S)Nc2ccc(F)cc2F)c1	Mot1-301 SUMO 605 | Yeast Mot1 SUMO inactive
CCCCSCCCNC(=O)Nc1cccc(OC)c1	Mot1-301 SUMO 549 | Yeast Mot1 SUMO inactive
O=C(C1CCC1)N1CCc2cc(S(=O)(=O)NCC3COc4ccccc4O3)ccc21 (centres undefined)	none
CC(CC(=O)NNC(=O)c1cccc(Cl)c1)c1ccccc1 (centres undefined)	none
COCCNC(=O)C(=O)NCC1OCCN1C(=O)c1ccc(Cl)cc1 (centres undefined)	Mot1-301 SUMO 525 | Yeast Mot1 SUMO inactive
Cc1ccc(S(=O)(=O)N2CCOCC2)cc1NC(=O)COC(=O)CCC(=O)c1cccs1	Mot1-301 SUMO 522 | Yeast Mot1 SUMO inactive
O=C(c1ccncc1)N1CCN(C2CCCCC2)CC1	none
CCc1noc(C)c1C(=O)NNC(=O)c1ccccc1F	none
CSCCC(NC(=O)c1ccco1)C(=O)N1CCN(Cc2ccccc2)CC1 (centres undefined)	Mot1-301 SUMO 426 | Yeast Mot1 SUMO inactive
O=C(NC1CCCCC1)N(Cc1cc2cc3c(cc2[nH]c1=O)OCCO3)C1CCCCC1	Mot1-301 SUMO 828 | Yeast Mot1 SUMO inactive
Cc1ccc(NC(=O)c2cccnc2)cc1C	none
COC(=O)c1ccc(CN2CCN(C3CCCCC3)C(CCO)C2)cc1 (centres undefined)	Mot1-301 SUMO 403 | Yeast Mot1 SUMO inactive
CCCNC(=O)CN(c1ccc(F)cc1)S(=O)(=O)c1ccc2c(c1)OCCO2	Mot1-301 SUMO 847 | Yeast Mot1 SUMO inactive
Cc1nc2c(C(=O)NCc3ccco3)cnn2c(C)c1Cc1ccc(F)cc1Cl	none (no result: PfHsp90 set2)
O=C(CCC(F)(F)F)N1CCCC(CO)(CCc2ccccc2)C1 (centres undefined)	Mot1-301 SUMO 738 | Yeast Mot1 SUMO inactive
N/C(Cc1ccc([N+](=O)[O-])cc1)=N\OC(=O)c1ccco1	none
Cc1c(C(=O)OCC(=O)Nc2ccc(S(N)(=O)=O)cc2)oc2c1ccc1ccccc12	Mot1-301 SUMO 500 (no result: PfHsp90 set2) | Yeast Mot1 SUMO inactive
Cc1n[nH]c(=S)n1/N=C/c1ccc(OCc2ccc(Cl)cc2)cc1	none (no result: PfHsp90 set2)
CCC1(CC)NC(=O)N(CC(=O)N2N=C(c3ccc(Cl)cc3)CC2c2ccco2)C1=O (centres undefined)	Mot1-301 SUMO 581 (no result: PfHsp90 set2) | Yeast Mot1 SUMO inactive
O=C1NC(=Nc2ccccc2Cl)S/C1=C\c1cccc([N+](=O)[O-])c1O	none
CCCCN1CC(=O)N2[C@H]3c4ccc(OC)cc4OC[C@@H]3[C@H](c3ccccc3)[C@]2(C)C1=O	none
CN1CCc2c(sc3c2c(=O)n(-c2cccc(Cl)c2)c2nncn32)C1	none
CCC(CC)NC(=O)CN1CCN(S(=O)(=O)c2cccs2)CC1	none (no result: Mot1-301 SUMO)
COc1cccc(NC(=O)CNC(=O)c2ccc(C)cc2)c1	Mot1-301 SUMO 499 | Yeast Mot1 SUMO inactive
CCC(Oc1ccccc1)C(=O)OCC(=O)N(CC)c1c(N)n(Cc2ccccc2)c(=O)[nH]c1=O (centres undefined)	none (no result: PfHsp90 set2)
